Results: publication PMC4336329 (PLoS ONE, 2015)
About 14,000 (4.5%) of roughly 310,000 compounds showed an effect of 50% or more. Effects have a minus sign here. The list comes from a sample in which strong results are over-represented; it also holds similar structures and randomly drawn compounds.

biological target: human ether-à-go-go-related gene (hERG) potassium channel (human, UniProt Q12809); assay: primary screen, population patch clamp on CHO cells stably expressing hERG; higher = less effect of the substance
Sequence (Q12809 whole entry, looked up): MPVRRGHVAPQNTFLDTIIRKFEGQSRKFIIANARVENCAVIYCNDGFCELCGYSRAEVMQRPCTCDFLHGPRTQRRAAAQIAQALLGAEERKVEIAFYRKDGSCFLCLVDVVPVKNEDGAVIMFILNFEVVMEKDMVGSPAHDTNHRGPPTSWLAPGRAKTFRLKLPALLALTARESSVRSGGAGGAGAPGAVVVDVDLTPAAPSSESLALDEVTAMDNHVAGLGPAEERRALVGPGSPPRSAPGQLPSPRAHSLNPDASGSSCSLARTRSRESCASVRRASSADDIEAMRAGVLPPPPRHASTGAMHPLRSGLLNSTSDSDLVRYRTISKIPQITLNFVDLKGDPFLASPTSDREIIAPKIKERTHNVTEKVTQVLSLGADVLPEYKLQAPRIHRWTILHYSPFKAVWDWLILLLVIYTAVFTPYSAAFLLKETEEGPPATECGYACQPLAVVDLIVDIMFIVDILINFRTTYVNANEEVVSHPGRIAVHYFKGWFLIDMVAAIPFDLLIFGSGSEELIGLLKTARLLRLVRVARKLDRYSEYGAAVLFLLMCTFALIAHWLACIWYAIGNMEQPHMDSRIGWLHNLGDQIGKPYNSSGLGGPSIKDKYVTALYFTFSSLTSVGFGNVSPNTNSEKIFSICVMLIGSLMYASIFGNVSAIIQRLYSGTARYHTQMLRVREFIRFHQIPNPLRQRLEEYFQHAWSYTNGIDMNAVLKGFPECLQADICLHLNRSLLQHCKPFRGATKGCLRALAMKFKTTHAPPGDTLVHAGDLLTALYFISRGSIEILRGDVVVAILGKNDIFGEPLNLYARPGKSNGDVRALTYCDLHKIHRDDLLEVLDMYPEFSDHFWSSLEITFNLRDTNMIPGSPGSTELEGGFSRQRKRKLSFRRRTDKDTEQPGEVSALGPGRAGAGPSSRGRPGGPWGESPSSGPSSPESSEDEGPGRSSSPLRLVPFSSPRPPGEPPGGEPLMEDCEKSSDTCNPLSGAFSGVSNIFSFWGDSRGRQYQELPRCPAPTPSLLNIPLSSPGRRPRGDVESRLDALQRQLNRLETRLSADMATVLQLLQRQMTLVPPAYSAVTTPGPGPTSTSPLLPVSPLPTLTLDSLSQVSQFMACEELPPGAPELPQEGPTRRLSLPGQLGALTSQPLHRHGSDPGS
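Further: peak tail current of the secondary pulse compared with the same well before compound.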

Compared with `O=S(=O)(CCc1nc2ccccc2o1)c1ccc2ccccc2c1`, `N/C(=N\OC(=O)c1ccc2ccccc2c1)c1ccncc1` is lower in “hERG current change (%, negative = inhibition) at 10uM” value: 7.8% for the first, -38.4% for the second.

Going from `Cc1cccc(/C(N)=N/OC(=O)c2ccc(Br)o2)c1` to `O=C(OCc1cccc([N+](=O)[O-])c1)c1cc2ccccc2oc1=O`, the “hERG current change (%, negative = inhibition) at 10uM” value rises from 11.7% to 20.7%.

Going from `Fc1ccc(-c2csc(/C=C/c3ccc4c(c3)OCO4)n2)cc1` to `CCOc1cc(/C=C2/N=C(c3ccc4c(c3)OCO4)OC2=O)ccc1OC(C)=O`, the “hERG current change (%, negative = inhibition) at 10uM” value falls from 13.2% to 9.87%.

First: CC(C)c1ccc(C(=O)CC2(O)C(=O)N(CN3CCOCC3)c3ccccc32)cc1 (stereo not drawn)
Second: CC(C)c1cc(NCCCN2CCOCC2)n2c(nc3ccccc32)c1C#N
The “hERG current change (%, negative = inhibition) at 10uM” value of the first is higher: 10.4% for the first, -79.9% for the second.

First: O=C1N(CCCCN2C(=O)C3(OCCO3)c3ccccc32)c2ccccc2C12OCCO2
Second: Cn1c(=O)oc2cc(S(=O)(=O)NC3CCN(Cc4ccccc4)CC3)ccc21
The “hERG current change (%, negative = inhibition) at 10uM” value of the first is higher: 6.9% for the first, -36.4% for the second.

Going from `CO[C@@H]1[C@@H](O[C@@H]2O[C@H](C)[C@@H](O[C@H]3C[C@@](C)(OC(=O)CC(C)C)[C@@H](O)[C@H](C)O3)[C@H](N(C)C)[C@H]2O)[C@@H](CC=O)C[C@@H](C)[C@@H](O)C=CC=CC[C@@H](C)OC(=O)C[C@H]1OC(C)=O` to `C[C@H](CCC(=O)O)[C@H]1CC[C@H]2[C@@H]3[C@H](O)C[C@@H]4C[C@H](O)CC[C@]4(C)[C@H]3CC[C@]12C`, the “hERG current change (%, negative = inhibition) at 10uM” value rises from -6.51% to 13.8%.

First: c1cncc(C2CCCCN2)c1 (stereo not drawn)
Second: O=[N+]([O-])c1ccccc1OCCCCN1CCCCC1
The “hERG current change (%, negative = inhibition) at 10uM” value of the first is higher: -6.38% for the first, -32.2% for the second.

First: COc1cccc(N2CCN(S(=O)(=O)c3cccc4cccnc34)CC2)c1
Second: COc1cccc(CN2CC(C(=O)NCc3cccc(N4CCCC4)c3)CCC2=O)c1 (stereo not drawn)
The “hERG current change (%, negative = inhibition) at 10uM” value of the first is higher: 15.5% for the first, -5.08% for the second.

Compared with `COc1c2c(cc3c1C(CC(O)Cc1ccccc1)N(C)CC3)OCO2` (stereo not drawn), `COc1ccc(CC(O)CC2c3c(cc4c(c3OC)OCO4)CCN2C)cc1.Cl` (stereo not drawn) is lower in “hERG current change (%, negative = inhibition) at 10uM” value: -61.3% for the first, -78.9% for the second.

First: COc1ccc2c(c1OC)C(=O)O[C@@H]2[C@H]1c2c(cc3c(c2OC)OCO3)CCN1C
Second: COc1ccc2c(c1OC)C(=O)OC2C1c2c(cc3c(c2OC)OCO3)CCN1C.Cl (stereo not drawn)
The “hERG current change (%, negative = inhibition) at 10uM” value of the first is lower: -2.49% for the first, -1.88% for the second.

First: COc1ccc2c(c1OC)C(C1c3c(cc4c(c3OC)OCO4)CCN1C)OC2=O (stereo not drawn)
Second: COc1ccc2c(c1OC)C(=O)OC2C1c2c(cc3c(c2OC)OCO3)CCN1C.Cl.O (stereo not drawn)
The “hERG current change (%, negative = inhibition) at 10uM” value of the first is higher: -7.14% for the first, -13.7% for the second.

Going from `O=c1[nH]ncc2c3ccccc3n(Cc3ccccc3)c12` to `CCc1ccc(C(O)(CNCc2ccccc2)c2ccccc2)cc1` (stereo not drawn), the “hERG current change (%, negative = inhibition) at 10uM” value falls from 15.8% to -41.6%.

Going from `S=C(NCc1ccco1)Nc1ccc(Cl)cc1Cl` to `COc1ccc(CCNC(=S)Nc2cccc3ccccc23)cc1`, the “hERG current change (%, negative = inhibition) at 10uM” value falls from 8.1% to -4.42%.

First: O=C1c2oc3ccccc3c(=O)c2C(c2cccc(Br)c2)N1Cc1ccco1 (stereo not drawn)
Second: O=C(Cn1c(=O)n(Cc2ccco2)c(=O)c2c3c(sc21)CCCC3)Nc1ccccc1
The “hERG current change (%, negative = inhibition) at 10uM” value of the first is lower: -8.64% for the first, 18% for the second.

Compared with `CCc1ccc(CN(C)CC(=O)Nc2ccc3c(c2)CCC3)cc1`, `CCOc1ccc(CC(=O)Nc2cccc(-c3ccc4nnc(C)n4n3)c2)cc1` is lower in “hERG current change (%, negative = inhibition) at 10uM” value: 9.39% for the first, -51.1% for the second.

First: Cc1ccc(C(=O)NNC(=O)c2ccc(Br)s2)cc1S(=O)(=O)N1CCOCC1
Second: Cc1cc(NCCCN2CCOCC2)n2c(nc3ccccc32)c1C#N
The “hERG current change (%, negative = inhibition) at 10uM” value of the first is lower: -26.2% for the first, -23.3% for the second.

Compared with `CCOc1ccc(CC(=O)Nc2ccc(-c3ccc4nnc(C)n4n3)cc2)cc1`, `COc1ccc(CC(=O)Nc2cccc(-c3ccc4nnc(C)n4n3)c2)cc1` is lower in “hERG current change (%, negative = inhibition) at 10uM” value: -40.4% for the first, -54.1% for the second.

Compared with `COc1ccc(CC(=O)Nc2cccc(-c3ccc4nnc(C)n4n3)c2)cc1OC`, `COc1ccc(CC(=O)Nc2ccc(-c3ccc4nnc(C)n4n3)cc2)cc1OC` is higher in “hERG current change (%, negative = inhibition) at 10uM” value: -0.118% for the first, 2.72% for the second.

First: Cc1nnc2ccc(-c3cccc(NC(=O)Cc4cccs4)c3)nn12
Second: CC(C)(C)C(=O)Nc1nnc(SCC(=O)NCc2cccs2)s1
The “hERG current change (%, negative = inhibition) at 10uM” value of the first is lower: -25.9% for the first, 16.3% for the second.

First: CCOC(=O)C1CCCN(C(=O)CS(=O)(=O)Cc2ccccc2)C1 (stereo not drawn)
Second: CC1CCN(CCCCOc2ccccc2[N+](=O)[O-])CC1.O=C(O)C(=O)O
The “hERG current change (%, negative = inhibition) at 10uM” value of the first is higher: 15.3% for the first, -26.3% for the second.

Compared with `O=C(CNC(=O)c1ccc2c(c1)OCO2)N/N=C/c1cc(Br)ccc1O`, `O=C(c1ccc2c(c1)OCO2)N1CCC2(CC1)OCCO2` is lower in “hERG current change (%, negative = inhibition) at 10uM” value: 20.1% for the first, -10.6% for the second.

Going from `Cn1c(SCC(N)=O)nnc1C1CCN(S(=O)(=O)c2ccccc2C(F)(F)F)CC1` to `CC1CCN(S(=O)(=O)c2ccc([N+](=O)[O-])cc2)CC1`, the “hERG current change (%, negative = inhibition) at 10uM” value falls from 13.3% to -3.23%.

First: COCC(=O)Nc1cc(=O)n(C)c(=O)n1C
Second: CCOC(=O)c1oc2ccccc2c1NC(=O)COC
The “hERG current change (%, negative = inhibition) at 10uM” value of the first is higher: 4.94% for the first, -12.2% for the second.

Compared with `OC(CNCc1ccc(Cl)cc1)(c1ccccc1)c1ccc(F)cc1` (stereo not drawn), `COc1ccc(CNCC(O)(c2ccccc2)c2ccc(Cl)cc2)cc1` (stereo not drawn) is lower in “hERG current change (%, negative = inhibition) at 10uM” value: -4.52% for the first, -68.8% for the second.

First: COc1ccc(CNCC(O)(c2ccc(Cl)cc2)c2ccc(Cl)cc2)cc1
Second: COc1ccc(CNCC(O)(c2ccccc2)c2ccccc2)cc1
The “hERG current change (%, negative = inhibition) at 10uM” value of the first is higher: -12% for the first, -64% for the second.

First: OC(CNCc1ccccc1)(c1ccccc1)c1ccccc1
Second: COc1ccc(OC)c(NC(=O)Cn2c(CCC(=O)O)ccc2-c2ccccc2)c1
The “hERG current change (%, negative = inhibition) at 10uM” value of the first is lower: -9.7% for the first, -5.33% for the second.

First: CN(CC(=O)Nc1ccccc1Cl)C(=O)CSc1ncc(C(F)(F)F)cc1Cl
Second: CCOc1ccc(OCC)c(NC(=O)C2CCCN(C(=O)c3ccc(Cl)cc3)C2)c1 (stereo not drawn)
The “hERG current change (%, negative = inhibition) at 10uM” value of the first is higher: 9.55% for the first, -34% for the second.

Compared with `CCCCCCCNC(=O)CC(NS(=O)(=O)c1ccc(NC(C)=O)cc1)C(C)C` (stereo not drawn), `CCOc1ccc(NS(=O)(=O)c2ccc(C(=O)N3CCC3)cc2)cc1` is lower in “hERG current change (%, negative = inhibition) at 10uM” value: 3.19% for the first, -4.09% for the second.

First: CCCc1cc(NCCCO)n2c(nc3ccccc32)c1C#N
Second: CCCc1cc(NCCCCO)n2c(nc3ccccc32)c1C#N
The “hERG current change (%, negative = inhibition) at 10uM” value of the first is higher: -16.6% for the first, -53.1% for the second.

Compared with `CCCc1c(C)c(C#N)c2nc3ccccc3n2c1NCCCN1CCOCC1`, `CCCc1cc(NCCCN2CCOCC2)n2c(nc3ccccc32)c1C#N` is lower in “hERG current change (%, negative = inhibition) at 10uM” value: -44% for the first, -75.7% for the second.

First: CCCc1cc(NCCN(C)C)n2c(nc3ccccc32)c1C#N
Second: CCCc1cc(NCCCN(C)C)n2c(nc3ccccc32)c1C#N
The “hERG current change (%, negative = inhibition) at 10uM” value of the first is lower: -7.73% for the first, 0.382% for the second.

First: Cc1cc(NCCN2CCOCC2)n2c(nc3ccccc32)c1C#N
Second: Cc1cc(NCC2CCCO2)n2c(nc3ccccc32)c1C#N (stereo not drawn)
The “hERG current change (%, negative = inhibition) at 10uM” value of the first is higher: -6.09% for the first, -21.2% for the second.

Compared with `CC(C)c1cc(NCC2CCCO2)n2c(nc3ccccc32)c1C#N` (stereo not drawn), `CCCc1cc(NCC2CCCO2)n2c(nc3ccccc32)c1C#N` (stereo not drawn) is lower in “hERG current change (%, negative = inhibition) at 10uM” value: -41% for the first, -66.5% for the second.

Compared with `CC1Cc2ccccc2N1C(=S)Nc1cccc(S(=O)(=O)N(C)C)c1` (stereo not drawn), `CC(C)C(=O)N1CCN(c2ccccc2NC(=S)NC(=O)c2cccs2)CC1` is lower in “hERG current change (%, negative = inhibition) at 10uM” value: 2.06% for the first, -2.66% for the second.

Going from `O=[N+]([O-])c1ccc(S(=O)(=O)CC(CN2CCOCC2)N2CCOCC2)cc1` (stereo not drawn) to `CC1CCN(CC(CS(=O)(=O)c2ccc([N+](=O)[O-])cc2)N2CCC(C)CC2)CC1` (stereo not drawn), the “hERG current change (%, negative = inhibition) at 10uM” value falls from -1.68% to -62.1%.

Compared with `Fc1ccc(OCCOCCN2CCNCC2)cc1.O=C(O)C(=O)O`, `O=C(O)C(=O)O.O=[N+]([O-])c1ccc(OCCN2CCNCC2)cc1` is lower in “hERG current change (%, negative = inhibition) at 10uM” value: 6.98% for the first, -76% for the second.

Compared with `CC1CCN(S(=O)(=O)c2ccc(Oc3ccc([N+](=O)[O-])cc3)cc2)CC1`, `CC1CCN(CCCCOc2ccc([N+](=O)[O-])cc2)CC1` is lower in “hERG current change (%, negative = inhibition) at 10uM” value: -21.7% for the first, -74.7% for the second.

First: O=C(O)C(=O)O.O=[N+]([O-])c1ccc(OCCN2CCCCCC2)cc1
Second: O=[N+]([O-])c1ccc(OCCCCN2CCCCC2)cc1
The “hERG current change (%, negative = inhibition) at 10uM” value of the first is lower: -86.1% for the first, -69.4% for the second.

Compared with `Cc1ccc(OCCN2CCNCC2)c([N+](=O)[O-])c1.O=C(O)C(=O)O`, `O=[N+]([O-])c1ccc(OCCCCCN2CCOCC2)cc1` is lower in “hERG current change (%, negative = inhibition) at 10uM” value: -5.84% for the first, -58.6% for the second.

First: COc1ccc(C)cc1N(C(=O)COc1cccc(F)c1)c1nc2ccccc2s1
Second: COc1ccccc1CNc1nc2nc(C)c(Cl)c(=O)n2[nH]1
The “hERG current change (%, negative = inhibition) at 10uM” value of the first is lower: -27.2% for the first, -2.39% for the second.

Going from `O=[N+]([O-])c1ccc(-n2nnnc2-c2ccccc2)c([N+](=O)[O-])c1` to `O=C(Cn1c(=O)n(Cc2ccco2)c(=O)c2c3c(sc21)CCCCC3)Nc1ccccc1`, the “hERG current change (%, negative = inhibition) at 10uM” value falls from 6.9% to 6.54%.

Compared with `CCOc1ccc(S(=O)(=O)NC2CC2)cc1`, `Cc1ccc(OCCCCCN2CCOCC2)cc1` is higher in “hERG current change (%, negative = inhibition) at 10uM” value: 4.15% for the first, 4.39% for the second.

First: Clc1ccc(OCCCCCN2CCOCC2)cc1
Second: O=c1c2c3c(sc2n(CCN2CCOCC2)c(=O)n1Cc1ccco1)CCCCC3
The “hERG current change (%, negative = inhibition) at 10uM” value of the first is higher: -37.6% for the first, -44.3% for the second.

Going from `C=Cc1ccc2c(c1)N(C)C(=C)S2.I` to `O=c1c2c3c(sc2n(CCN2CCCC2)c(=O)n1Cc1ccccc1)CCCCC3`, the “hERG current change (%, negative = inhibition) at 10uM” value falls from 19.7% to -34.7%.

First: O=c1c2c3c(sc2n(CCN2CCCC2)c(=O)n1Cc1ccco1)CCCCC3
Second: O=c1c2c3c(sc2n(CCN2CCCCC2)c(=O)n1Cc1ccco1)CCCCC3
The “hERG current change (%, negative = inhibition) at 10uM” value of the first is higher: -68.6% for the first, -69.1% for the second.
